Bioassay records (PubChem BioAssay)
Peg3 promoter = Peg3 promoter-driven luciferase inhibitors, primary screen, cell-based, HeLa, luciferase luminescence. HeLa PEG-Prom luciferase reporter, overnight. inhibition, % at 20 µM. 1.7% of 360,000 active. AID 588405, 2011;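 active = inhibition of at least 50% at 20 µM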
Shn3 inh set2 = reduction of Shn3 3'UTR firefly luciferase signal, primary screen, Schnurri-3 inhibitor project, cell-based, Clone20 osteoblasts, set 2; Clone20 osteoblast Shn3 3'UTR firefly luciferase, 24 h; inhibition, % at 12.5 µM; 0.52% of 360,000 active; AID 588674, 2011;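 active = mean inhibition of at least 75% with every replicate also reaching 75%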;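 note: 0% = median of neutral control wells and 100% = pilot-screen positive control compound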
EWS-Fli inh = EWS/Fli-driven NR0B1 reporter inhibitors, primary screen, A673 cells, NR0B1 luciferase, luminescence, MLPCN library. 0.67% of 350,000 active. inhibition, % at 12.6 µM. viability-normalised;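 active = mean inhibition of at least 50% after viability correction, with every replicate also passing that limit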;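 note: firefly luciferase signal divided by Alamar Blue viability fluorescence both relative to DMSO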
PAX8 inh HTS = inhibitors of PAX8-driven TPO luciferase reporter, primary screen, RMG-I cells, single concentration; SteadyGlo, 24 h; inhibition, % at 12.6 µM; 1.2% of 360,000 active;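 active = mean replicate inhibition at least 60% with every replicate also reaching 60%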;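 note: luciferase light reporting Pax8 driven TPO promoter activity; plate controls were median of neutral control wells for no effect and mitoxantrone controls for full effect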
MITF TRPM1 inh = inhibitors of MITF-dependent TRPM1 promoter reporter, primary screen, cell-based, SK-MEL-5, single point, luciferase | SK-MEL-5 TRPM1 promoter luciferase, 24 h | inhibition, % at 12.5 µM | 0.83% of 330,000 active | AID 488899, 2010;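 active = mean inhibition across replicates of 60% or more, whatever share of single replicates reaches that level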
ABHD5 PLIN5 PPI = ABHD5-PLIN5 interaction inhibitors, primary screen, cell lysate, split luciferase complementation, luminescence; inhibition, % at 4 µM; 0.78% of 360,000 active; Perilipin-5 (Homo sapiens) + 1-acylglycerol-3-phosphate O-acyltransferase ABHD5 (Homo …; Split G. princeps luciferase complementation, 4 h;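 active = inhibition above the mean inhibition across every tested compound plus 3 SD, cut at about 22% in these data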;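 note: 0% = DMSO only wells and the 100% control is not disclosed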
Target sequence (Q00G26 whole entry, looked up): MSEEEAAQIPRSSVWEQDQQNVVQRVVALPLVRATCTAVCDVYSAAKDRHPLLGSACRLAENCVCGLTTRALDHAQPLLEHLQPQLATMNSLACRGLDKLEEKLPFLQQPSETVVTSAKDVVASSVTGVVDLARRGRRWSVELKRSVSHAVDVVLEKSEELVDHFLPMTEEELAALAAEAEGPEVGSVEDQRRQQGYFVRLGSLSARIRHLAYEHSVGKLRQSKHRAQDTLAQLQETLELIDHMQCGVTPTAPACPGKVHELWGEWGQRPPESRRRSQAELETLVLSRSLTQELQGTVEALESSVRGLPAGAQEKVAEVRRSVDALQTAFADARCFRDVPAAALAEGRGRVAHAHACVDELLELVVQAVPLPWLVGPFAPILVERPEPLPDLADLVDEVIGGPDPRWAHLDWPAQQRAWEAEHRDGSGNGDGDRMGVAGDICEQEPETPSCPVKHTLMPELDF
Target sequence (Q8WTS1 whole entry, looked up): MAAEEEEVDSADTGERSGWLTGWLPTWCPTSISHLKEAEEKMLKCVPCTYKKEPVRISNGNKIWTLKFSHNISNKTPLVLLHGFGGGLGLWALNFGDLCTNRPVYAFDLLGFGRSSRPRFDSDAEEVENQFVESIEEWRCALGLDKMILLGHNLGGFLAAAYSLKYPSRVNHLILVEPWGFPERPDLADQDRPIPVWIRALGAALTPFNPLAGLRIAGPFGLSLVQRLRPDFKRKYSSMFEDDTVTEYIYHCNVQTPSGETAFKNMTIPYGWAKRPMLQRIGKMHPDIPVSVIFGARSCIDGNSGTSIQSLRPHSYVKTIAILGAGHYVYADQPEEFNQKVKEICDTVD
Starred values were filed as active, the others as inactive; u = inconclusive; x = no result given. Shown are actives, neighbours in structure and some others; about 3% of the full set was active somewhere.

SMILES | Peg3 promoter | Shn3 inh set2 | EWS-Fli inh | PAX8 inh HTS | MITF TRPM1 inh | ABHD5 PLIN5 PPI
CCOC(=O)c1c(-c2ccc(F)cc2)csc1NC(=O)CN1C(=O)NC2(CCCCC2C)C1=O (stereo not given) | 12 | 34 | 22 | 99* | -18 | -3
Cc1ccc(-c2cc(-c3ccccc3)nc(Cl)n2)cc1 | -45 | -11 | x | x | -3 | -3
C[C@H]1CCCCO[C@@H](CN(C)C(=O)C2CCCCC2)[C@@H](C)CN([C@@H](C)CO)C(=O)c2cc(NC(=O)Cc3ccccc3)ccc2O1 | x | x | 6 | 7 | x | x
Cc1nnc(SCC(=O)c2cc(C)n(-c3c(C)n(C)n(-c4ccccc4)c3=O)c2C)s1 | 10 | -18 | x | x | 7 | -4
CCOc1ccc(-c2cc(CCCC(=O)Nc3cccc(OC)c3)no2)cc1 | -13 | 22 | 64* | 1 | u | 1
COc1ccc(C(=O)Nc2ccccn2)cc1 | -1 | -3 | x | x | 2 | 5
CCCCn1c(=N)n(CC(=O)c2ccc(Br)s2)c2ccccc21 | 95* | 58 | 63* | 72* | 90* | 13
COc1ccc(CN(C)C[C@H]2OCCCC[C@@H](C)Oc3ccc(NS(=O)(=O)c4ccc(C)cc4)cc3C(=O)N([C@H](C)CO)C[C@@H]2C)cc1 | x | x | -8 | -2 | x | x
COc1ccc(OC)c(C2Nc3c(Cl)ccc(C(=O)O)c3C3C=CCC32)c1 (stereo not given) | 21 | -5 | 9 | -7 | -4 | 3
CN(C)CC#Cc1ccc([C@@H]2[C@@H](CO)N3CCCCN(C(=O)NC4CCCC4)C[C@H]23)cc1 | x | x | -7 | 6 | x | x
O=C(NCC[C@H]1CC[C@H](NS(=O)(=O)c2ccccc2)[C@@H](CO)O1)c1cc(Cl)cc(Cl)c1 | x | x | 5 | 7 | x | x
COC(=O)C1=C(C)N(Cc2cccc(C(F)(F)F)c2)C(=NCc2cc(OC)c(OC)c(OC)c2)NC1c1ccccc1 (stereo not given) | x | x | 9 | 7 | x | x
CN(C)CCNC(=O)COc1ccc(C23CC4CC(CC(C4)C2)C3)cc1 | 97* | -25 | 31 | -12 | 70* | 23*
OCCNc1nc(Nc2ccc(Cl)cc2)nc(N2CCCC2)n1 | 1 | 87* | -9 | -2 | 2 | 10
Fc1ccc(CNC(=S)Nc2cccc(C(F)(F)F)c2)cc1 | 69* | -1 | x | -17 | -1 | -2
O=C(C[C@H]1CC[C@H]2[C@@H](COC[C@@H](O)CN2Cc2ccccc2F)O1)NC1CCC1 | x | x | 2 | -3 | x | x
Cc1ccc(S(=O)(=O)Nc2ccc3c(c2)C(=O)N([C@H](C)CO)C[C@@H](C)[C@H](CN(C)Cc2ccc(C(F)(F)F)cc2)OCCCC[C@@H](C)O3)cc1 | x | x | 13 | 102* | x | x
CCCN(C)C[C@@H]1Oc2cc(C#Cc3ccccc3)ccc2S(=O)(=O)N([C@@H](C)CO)C[C@@H]1C | x | x | 15 | x | x | x
O=C(Nc1ccc2c(c1)OCCO2)c1coc2ccccc2c1=O | 3 | 50 | x | 1 | 73* | 2
O=C(C[C@@H]1CC[C@H]2[C@@H](COC[C@H](O)CN2Cc2ccc(Oc3ccccc3)cc2)O1)Nc1nccs1 | x | x | 11 | 66* | x | x
C[C@H](CO)N1C[C@H](C)[C@@H](CN(C)C(=O)Cc2ccccc2)Oc2cc(C#Cc3ccccc3F)ccc2S1(=O)=O | x | x | 34 | 74* | x | x
CC(=O)C1=C(c2ccc(Br)cc2)C(=O)c2ccccc2C1=O | 96* | 97* | x | 99* | 84* | -1
O=C(Nc1cccc([N+](=O)[O-])c1)c1ccc([N+](=O)[O-])o1 | 42 | 44 | 42 | u | x | -12
C[C@@H]1CN([C@@H](C)CO)C(=O)c2cc(NS(=O)(=O)c3ccc(F)cc3)ccc2O[C@@H]1CN(C)Cc1ccc(C(F)(F)F)cc1 | x | x | 75* | 107* | x | x
CCc1nnc(NC(=O)CSc2ncnc3c2oc2ccccc23)s1 | 44 | 2 | 8 | -4 | 14 | 5
SMILES | Peg3 promoter | Shn3 inh set2 | EWS-Fli inh | PAX8 inh HTS | MITF TRPM1 inh | ABHD5 PLIN5 PPI
C[C@@H]1CCCCO[C@H](CN(C)Cc2ccc(C(F)(F)F)cc2)[C@H](C)CN([C@H](C)CO)C(=O)c2cc(NC(=O)Cc3ccccc3)ccc2O1 | x | x | 16 | 83* | x | x
C[C@H](CO)N1C[C@H](C)[C@H](CN(C)Cc2ccc(Cl)c(Cl)c2)Oc2ccc(NC(=O)CCCCCC(=O)Nc3ccccc3N)cc2C1=O | x | x | 46 | x | x | x
CCc1ccc(-c2nc(CSCC(=O)N3CCN(c4ncccn4)CC3)c(C)o2)cc1 | 18 | 20 | 82* | 20 | 30 | -4
CCCN(C)C[C@H]1OCCCC[C@H](C)Oc2ccc(NS(C)(=O)=O)cc2C(=O)N([C@H](C)CO)C[C@H]1C | x | x | -11 | -12 | x | x
C[C@@H]1CN([C@H](C)CO)C(=O)c2cccc(NC(=O)C3CCCCC3)c2O[C@@H]1CN(C)C(=O)Nc1ccc(C(F)(F)F)cc1 | x | x | 2 | -2 | x | x
CC(=O)NC1=C(N(C)C2CCS(=O)(=O)C2)C(=O)c2ccccc2C1=O (stereo not given) | 12 | 82 | 4 | 4 | 64* | -2
CN1CCN(C(=O)C[C@@H]2CC[C@H]3[C@@H](COC[C@@H](O)CN3Cc3ccc(Oc4ccccc4)cc3)O2)CC1 | x | x | 18 | 12 | x | x
CC(C(=O)O/N=C(\N)c1ccccn1)c1ccc([N+](=O)[O-])cc1 (stereo not given) | -10 | -47 | -30 | -49 | -2 | 4
COCCN(CCOC)c1nc(-c2ccc(C)cc2)nc2ccccc12 | -4 | 9 | 2 | -13 | -2 | 4
Cc1ccc2nc(N/N=C/c3ccco3)cc(C)c2c1 | -283 | -63 | -48 | -123 | -24 | -5
COCCOC(=O)N1C(=O)[C@@]2(c3ccccc31)[C@H](c1ccccc1OCCO)N1[C@H](c3ccccc3)[C@H](c3ccccc3)OC(=O)[C@H]1[C@@H]2C(=O)NC[C@H](O)c1ccccc1 | x | x | 6 | 109* | x | x
CCOc1ccc2[nH]c(=O)c(CN(CCN3CCCC3)C(=S)Nc3ccccc3OCC)cc2c1 | -7 | -10 | 55* | 4 | 58 | 4
COc1ccc(NCc2nnc(SCC(=O)Nc3nc(-c4ccccc4)cs3)n2-c2ccccc2)cc1 | 83* | 16 | 11 | 4 | 14 | 2
CCCNC(=O)C[C@H]1CC[C@@H]2[C@H](COc3ccc(NC(=O)c4cc(F)cc(F)c4)cc3C(=O)N2C)O1 | x | x | -4 | -7 | x | x
